The text below walks through data of PubChem BioAssay (NCI).

“And” between values parts separate entries of the source, which are not always exact repeats. Identical values can stand only once. This is part of a sample that, as a whole, favours compounds with a hit. Of some 83,000 tested, about 20% had one in any assay.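 In brief: 96-well plates, 48 h treatment, single concentration, percent growth endpoint.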 Values without a mark were called inactive. The source made the active and inactive calls. The calls were made as follows: active = growth percent below 10; inactive = the rest.

In the test the test system is MDA-MB-468 breast. Nature of the test: NCI-60 one-dose screen, 48 h (100 = growth as untreated, 0 = no growth, -100 = all killed). The following applies: 10 µM unless noted.
Take `COC(=O)c1ccc(NC2=C/C(=N/S(=O)(=O)c3ccc(C(=O)O)cc3)c3ccccc3C2=O)cc1`: the growth is -37.4% (active).
The value for `Cn1ccnc1C(=O)/C=C/c1ccc(C(=O)Nc2ccc(S(F)(F)(F)(F)F)cc2)cc1` was 14.5%.
The value for `NC(=O)c1cccc(-c2ccccc2N2CCCCC2)c1` was 94.2%; that for `Cc1[c-]onc1C.Cc1[c-]onc1C.[Ag].[Ag].[NH-]S(=O)(=O)c1ccc(N=Nc2cc(N=Nc3ccc(S([NH-])(=O)=O)cc3)c3c(NC(=O)C(Cl)Cl)cccc3c2OC(=O)C(Cl)Cl)cc1` was 53.9%; that for `Fc1cccc(Cl)c1/C=N/Nc1nc(N/N=C/c2c(F)cccc2Cl)nc(N2CCCCC2)n1` was -14.2% (active).
The value for `COC(=O)CCCNC(=O)C(=O)c1c(O)c(O)c(C(C)C)c2cc(C)c(-c3c(C)cc4c(C(C)C)c(O)c(O)c(C(=O)C(=O)NCCCC(=O)OC)c4c3O)c(O)c12` was -1.3% (active).
As for `COC(=O)C(c1ccccc1)C(CC(=O)c1ccccc1)c1ccccc1` (stereo not given), the growth is 87.5%.
For the compound `N#CC1=C(N)Oc2c(c(=O)[nH]c3ccc(Cl)cc23)C12C(=O)c1ccccc1C2=O`, the growth is 96.6%.
For `Cn1c(C(=O)c2cccc3ccccc23)nc2ccccc21`, the growth was -1.13% (active).
For the compound `CCCCc1oc2ccccc2c1C(=O)c1cc(I)c(OCCN(CC)CC)c(I)c1`, the growth is -87.4% (active).
In the case of `COc1ccc(C2=NN(C(C)=O)C(c3c(C)nn(-c4ccccc4)c3N3CCOCC3)C2)cc1` (stereo not given), the growth was 92.6%.
For `O=C1NCC(Nc2ccc(Br)cc2Cl)C(=O)N1` (stereo not given), the growth was 124%.
`O=C(N=Nc1c(O)[nH]c2ccc(F)cc12)c1cc2ccccc2[nH]1`: the growth was 124%.
In the case of `CCCCC1(CC)COC(CCC)OC1` (stereo not given), the growth is 99.7%.
Regarding `Fc1ccc(Nc2nc(NCCNc3ccnc4cc(Cl)ccc34)nc(N3CCOCC3)n2)cc1`, the growth was 16.7%.
With `O=[N+]([O-])c1ccc(N/N=C\c2ccc(O)cc2O)nc1` the figure was 56%; with `COc1cc(-c2nc3ccccc3[nH]2)ccc1OCc1nnc(-c2ccc(CC(C)C)cc2)o1`, 94.1%; with `COc1cccc(CCC(=O)c2cc3c(N)c(C(=O)Nc4ccccc4)sc3nc2C)c1`, 25.2%.
As to `COc1cc2c(c(OC)c1OC)-c1ccc(NCc3ccccc3)c(=O)cc1[C@@H](NC(C)=O)CC2`, the growth is 17.3%.
As to `Nc1ccc(Nc2ncnc3sc4c(c23)CCN(Cc2ccccc2)C4)cc1`, the growth was 90.4%.
The value for `CN(C)CCCOc1cccc(NC2=C(Cl)C(=O)C(Nc3cccc(OCCCN(C)C)c3)=C(Cl)C2=O)c1` was -57.3% (active).
The value for `CCN1CCC2(CC1)NC(=O)c1c(c3ccc(Cl)c(Cl)c3n1C)C2C#N` (stereo not given) was -16.3% (active); that for `COc1nc(N(C)O)nc(N(C)O)n1` was 29.4%.
With `COc1cc(-c2nnc(SCc3ccc(O)c4ncccc34)n2-c2ccccc2)cc(OC)c1OC` the figure was -10.1% (active); with `[2H]C([2H])([2H])Oc1ccc(/C=C/C(=O)/C=C(O)/C=C/c2ccc(OC([2H])([2H])[2H])c(OC([2H])([2H])[2H])c2)cc1OC([2H])([2H])[2H]`, 1.44% (active); with `CCOC(=O)c1sc2ncnc(Nc3ccc(NC(=O)Nc4ccc(Cl)cc4)cc3)c2c1C`, 68.9%.
For the compound `O=C(CCCCCCCCC(=O)Nc1cccc(C2=NCCN2)c1)Nc1cccc(C2=NCCN2)c1`, the growth was 118%.
As for `NC(N)=Nc1ccc(Oc2cccc(Nc3ccc(Cl)cc3)c2)cn1`, the growth is -27.9% (active).
Consider `O=C(Nc1nc2ccc(C(F)(F)F)cc2s1)c1cc(Cl)ccc1O`, for which the growth was -1.49% (active).
The value for `CC(C)c1ccc(-n2c(=S)[nH]c3sc4cc(O)ccc4c3c2=O)cc1` was 96.5%; that for `CCN(CC)S(=O)(=O)c1ccc(NC(=O)CSc2nnc(C)n2-c2ccccc2)cc1` was 90.6%.
On to `COc1ccc2[nH]cc(C3(c4c[nH]c5ccc(OC)cc45)C(=O)Nc4ccc(F)cc43)c2c1`, for which the growth was 96.9%.
With `CN1CCN(c2ccc(NC(=O)c3cncnc3Nc3ccc4c(ccn4Cc4cccc(F)c4)c3)cc2)CC1` the figure was 44.9%; with `S=c1nc[nH]c2nc[nH]c12`, 6.65% [50 µM] (active); with `O=C(NCCO)Nc1ccc(-c2nc(N3CCOCC3)c3cccn3n2)cc1`, -24.2% (active).
With `O=C(CSC1CCc2ccccc21)N/N=C/c1ccccc1O` (stereo not given), the growth is 33.9%.
With `NC(N)=N/N=C\c1cccc(OCc2ccccc2)c1` the figure was 19.1%.
The value for `O=C(Nc1cccc(-n2ccc3c(NC(=O)c4ccccc4)nccc32)c1)c1cc(N2CCOCC2)cc(C(F)(F)F)c1` was -32.3% (active); that for `CC1=CC(O)C2CC1C2(C)C` (stereo not given) was 105% and 100%.
The value for `COc1cc(C2C=C(c3ccc(C)cc3)Nc3nc(SC)[nH]c(=O)c32)ccc1Oc1ccnc2cc(Cl)ccc12` (stereo not given) was 75.3%.
